Measurements as given in the supplement of paper PMC8728848.
The entries come from a sample that favours the strongest signals as a whole.

Tests used:
Assay in all cases: glycan array binding signal (z-score within array); higher = stronger binding
[1] = tested on: Gal(b1-3)GlcNAc(b1-3)GalNAc; conditions: glycan notation: IUPAC condensed, linker removed
Outline: (§1)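 Glycan array data were curated from 3228 arrays in the Consortium for Functional Glycomics database and kept only where the protein sequence was available. Glycan names were converted to IUPAC-condensed notation, and columns mapping to the same glycan were averaged. The binding signal is a within-array Z-score, averaged across arrays of the same protein sequence at different concentrations or buffers and across linkers. Negative Z-scores can be read as non-binding.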

Gal(b1-3)GlcNAc6S = conditions: glycan notation: IUPAC condensed, linker removed
Outline: as §1

Gal(b1-3)GlcNAc = conditions: glycan notation: IUPAC condensed, linker removed
Outline: as §1

[2] = tested on: Gal(b1-3)[Fuc(a1-4)]GlcNAc(b1-2)Man(a1-3)[Gal(b1-3)[Fuc(a1-4)]GlcNAc(b1-2)Man(a1-6)]Man(b1-4)GlcNAc(b1-4)GlcNAc; conditions: glycan notation: IUPAC condensed, linker removed
Outline: as §1

[3] = tested on: Gal(b1-3)[Fuc(a1-4)]GlcNAc(b1-2)Man(a1-3)[Gal(b1-3)[Fuc(a1-4)]GlcNAc(b1-2)Man(a1-6)]Man(b1-4)GlcNAc(b1-4)[Fuc(a1-6)]GlcNAc; conditions: glycan notation: IUPAC condensed, linker removed
Outline: as §1

[4] = tested on: Gal(b1-3)[Fuc(a1-4)]GlcNAc(b1-3)Gal(b1-4)[Fuc(a1-3)]GlcNAc; conditions: glycan notation: IUPAC condensed, linker removed
Outline: as §1

[5] = tested on: Gal(b1-3)[Fuc(a1-4)]GlcNAc(b1-2)Man; conditions: glycan notation: IUPAC condensed, linker removed; mutation: R125K
Outline: as §1

[6] = tested on: Gal(b1-3)[Fuc(a1-4)]GlcNAc(b1-3)Gal(b1-4)GlcNAc; conditions: glycan notation: IUPAC condensed, linker removed
Outline: as §1

Sequence of CHI3L1 (Homo sapiens), P36222 (P36222 whole entry): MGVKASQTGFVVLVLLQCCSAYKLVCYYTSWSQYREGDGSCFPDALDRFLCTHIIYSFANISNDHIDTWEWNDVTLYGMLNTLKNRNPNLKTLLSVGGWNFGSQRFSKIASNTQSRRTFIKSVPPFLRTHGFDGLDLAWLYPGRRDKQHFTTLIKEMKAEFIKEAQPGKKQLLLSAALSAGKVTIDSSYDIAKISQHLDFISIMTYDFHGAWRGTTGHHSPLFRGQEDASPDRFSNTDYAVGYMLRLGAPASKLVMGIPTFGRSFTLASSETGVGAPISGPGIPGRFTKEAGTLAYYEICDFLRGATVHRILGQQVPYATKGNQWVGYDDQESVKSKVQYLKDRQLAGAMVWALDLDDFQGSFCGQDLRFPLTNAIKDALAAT
Sequence of SRLC (Mus musculus), Q8VIF6 (Q8VIF6 other isoform, or with tags, fused parts or gaps): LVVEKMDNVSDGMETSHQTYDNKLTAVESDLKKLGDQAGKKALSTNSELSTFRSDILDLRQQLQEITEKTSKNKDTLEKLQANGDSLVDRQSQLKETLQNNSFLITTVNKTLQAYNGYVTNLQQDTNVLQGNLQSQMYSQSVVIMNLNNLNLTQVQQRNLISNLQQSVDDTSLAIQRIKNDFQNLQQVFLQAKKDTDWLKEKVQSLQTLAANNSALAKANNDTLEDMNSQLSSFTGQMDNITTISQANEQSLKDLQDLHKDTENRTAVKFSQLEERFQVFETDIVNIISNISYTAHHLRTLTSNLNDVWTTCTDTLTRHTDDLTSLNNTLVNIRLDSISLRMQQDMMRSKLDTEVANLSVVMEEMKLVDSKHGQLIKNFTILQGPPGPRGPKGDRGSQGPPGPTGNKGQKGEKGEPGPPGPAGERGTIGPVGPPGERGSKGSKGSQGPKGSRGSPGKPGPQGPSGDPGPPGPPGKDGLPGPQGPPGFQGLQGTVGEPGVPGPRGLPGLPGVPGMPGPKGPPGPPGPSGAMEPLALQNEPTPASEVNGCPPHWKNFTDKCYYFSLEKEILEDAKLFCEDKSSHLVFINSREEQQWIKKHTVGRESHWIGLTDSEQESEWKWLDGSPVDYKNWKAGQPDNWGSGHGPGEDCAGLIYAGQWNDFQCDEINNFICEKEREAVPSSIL
Sequence of Regenerating Gene IV (Homo sapiens), Q9BYZ8 (Q9BYZ8 whole entry, looked up): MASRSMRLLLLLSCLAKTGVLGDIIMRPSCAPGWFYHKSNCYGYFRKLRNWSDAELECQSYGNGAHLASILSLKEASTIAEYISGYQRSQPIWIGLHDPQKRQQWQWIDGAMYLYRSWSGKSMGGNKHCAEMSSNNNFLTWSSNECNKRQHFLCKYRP
Sequence of Avaren (Actinomycete K97) (chain, as listed by the source): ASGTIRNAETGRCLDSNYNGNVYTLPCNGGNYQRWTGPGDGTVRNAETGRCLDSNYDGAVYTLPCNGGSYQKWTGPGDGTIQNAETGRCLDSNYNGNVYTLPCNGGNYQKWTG
Sequence of PILRb (Mus musculus), Q2YSF2 (Q2YSF2 entry or part of it): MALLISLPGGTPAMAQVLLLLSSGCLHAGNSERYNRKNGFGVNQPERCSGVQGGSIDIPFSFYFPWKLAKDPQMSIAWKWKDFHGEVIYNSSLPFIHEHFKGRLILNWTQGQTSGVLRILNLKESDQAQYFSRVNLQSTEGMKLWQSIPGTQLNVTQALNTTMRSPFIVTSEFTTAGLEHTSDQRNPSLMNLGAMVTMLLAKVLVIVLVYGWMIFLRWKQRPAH
Sequence of PILRa (Mus musculus), Q2YSF3 (Q2YSF3 entry or part of it): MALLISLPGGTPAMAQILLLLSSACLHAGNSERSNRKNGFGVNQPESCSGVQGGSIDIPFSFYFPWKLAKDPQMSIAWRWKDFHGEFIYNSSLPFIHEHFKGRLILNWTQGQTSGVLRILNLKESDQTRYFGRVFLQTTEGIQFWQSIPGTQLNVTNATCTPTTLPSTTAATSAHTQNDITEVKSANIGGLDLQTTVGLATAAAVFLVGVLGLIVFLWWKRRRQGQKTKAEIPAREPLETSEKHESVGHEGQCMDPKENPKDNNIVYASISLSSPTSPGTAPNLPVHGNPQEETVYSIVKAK

CHI3L1 (Homo sapiens), P36222
glycan array binding signal (z-score) [1]: -0.129
glycan array binding signal (z-score) (Gal(b1-3)GlcNAc6S): 0.72

PILRb (Mus musculus), Q2YSF2
glycan array binding signal (z-score) (Gal(b1-3)GlcNAc): -0.113

PILRa (Mus musculus), Q2YSF3
glycan array binding signal (z-score) [2]: 0.063

MpAFP RI GFP (Marinomonas primoryensis)
glycan array binding signal (z-score) [3]: 2.74
glycan array binding signal (z-score) [4]: -0.369

Avaren (Actinomycete K97)
glycan array binding signal (z-score) [3]: 1.53

Siglec-8 (Homo sapiens), Q9NYZ4
glycan array binding signal (z-score) [5]: 0.797

Regenerating Gene IV (Homo sapiens), Q9BYZ8
glycan array binding signal (z-score) [6]: -0.208

SRLC (Mus musculus), Q8VIF6
glycan array binding signal (z-score) [4]: 4.49
